# Screening data as filed in PubChem BioAssay.
# CYP2C9 inhib: inhibitors of human CYP2C9. P11712. CYP2C9 Supersomes, luciferin-H conversion, luminescence. inhibition, % at 5 µM. hit rate 20% among 96,000. AID 777;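 active means blocking of liver enzyme CYP2C9 beyond about 50% at 5 µM, limit read from the data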
# CYP2C19 activ: activators of human cytochrome P450 2C19; P33261; recombinant CYP2C19, luciferin-H EGE luminescence; hits give high values; 0 = fully inhibited enzyme, 1 = untreated enzyme; activation factor at 5 µM; 96,000 tested, under 10 active; AID 1025;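 active means activation factor of at least 2 at 5 µM in the primary screen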;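 further: 0 = wells with 2.5 mM tranylcypromine and 1 = vehicle-only wells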
# Target sequence (P33261 whole entry, looked up): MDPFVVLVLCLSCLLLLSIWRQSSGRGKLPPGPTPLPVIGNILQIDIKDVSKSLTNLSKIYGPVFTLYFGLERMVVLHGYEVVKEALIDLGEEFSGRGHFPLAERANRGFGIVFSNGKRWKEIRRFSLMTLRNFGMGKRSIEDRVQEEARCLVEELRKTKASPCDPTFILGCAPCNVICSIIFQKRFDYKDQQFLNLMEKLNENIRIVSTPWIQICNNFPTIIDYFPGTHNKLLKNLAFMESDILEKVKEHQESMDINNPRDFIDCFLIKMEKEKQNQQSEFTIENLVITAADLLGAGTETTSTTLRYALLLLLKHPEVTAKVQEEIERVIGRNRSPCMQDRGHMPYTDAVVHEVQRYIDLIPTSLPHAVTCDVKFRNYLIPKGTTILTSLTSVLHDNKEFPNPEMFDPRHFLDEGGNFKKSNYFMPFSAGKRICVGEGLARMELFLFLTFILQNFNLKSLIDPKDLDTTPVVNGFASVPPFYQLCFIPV
# Pyk2 oligo antag: antagonists of human Pyk2 oligomerization; hit rate 0.83% among 99,000; Q14289; AID 1347419; Q293 cells, Pyk2 FERM NanoBiT luminescence; hits give low values; z-score (the deposit names both 25 µM and 10 µM);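 active means Z-score of -3 or lower, scaled per plate to the spread of control and sample wells; inactive means z-score above -3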;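 further: negative z-score means lost luminescence so less FERM oligomerization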
# CYP2C19 inhib: inhibitors of human CYP2C19. P33261. CYP2C19 Supersomes, luciferin-H EGE luminescence, 30 min. inhibition, % at 5 µM. hit rate 21% among 96,000. AID 778;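 active means CYP2C19 inhibition above a set limit at 5 µM in the primary screen, cut at about 50% in these data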;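 further: plate controls were negative control wells for no effect and 2.5 mM tranylcypromine positive control for full effect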
# CYP2C9 act: CYP2C9 (human) activation; P11712; recombinant CYP2C9, luciferin-H conversion, luminescence; hits give high values; factor 1 = untreated enzyme, 0 = blocked; activation factor at 5 µM; hit rate 1.4% among 96,000; AID 1024;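 active means activation factor of 2 or more for CYP2C9 at a 5 µM dose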;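 further: 0 = sulfaphenazole-blocked wells and 1 = vehicle-only wells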
# An asterisk follows results filed as active; . = no result given. Most compounds without a hit are left out; they make up all but 28% or so of the library.
SMILES,CYP2C9 inhib,CYP2C19 activ,Pyk2 oligo antag,CYP2C19 inhib,CYP2C9 act
O=C(CC1Oc2ccccc2NC1=O)NCc1ccc(Cl)cc1 (stereo not drawn),-44,0.9,.,10,1.4
COC(=O)c1cc2c(C)nn(-c3ccccc3)c2s1,10,0.5,-0.79,52*,0.9
O=C(/C=C/c1ccccc1)N/C(=C/c1ccccc1)C(=O)N1CCCCC1,14,1.1,-0.89,-12,0.9
O=C(O)C1CCN(C(=O)NC2CCCCC2)CC1,5,1,-0.09,-4,0.9
CC(C)(C)c1ccc(-c2nc3c(C#N)c(-c4ccc5c(c4)OCO5)ccn3n2)cc1,24,1,-0.31,-3,0.8
COc1cc(C2NC(=O)NC(C)=C2C(=O)OCc2ccc(C)cc2)cc(OC)c1O (stereo not drawn),23,0.6,-0.1,38,0.8
Cc1cc(Oc2ccccc2)nc(SCC(=O)Nc2ccc(Cl)c(Cl)c2)n1,65*,0.4,-1.5,56*,0.4
COc1ccc(S(=O)(=O)N2CCC(C(=O)c3ccc4c(c3)OCCO4)CC2)cc1,.,.,-2.1,.,.
COc1c(S(=O)(=O)N2CCCCC2)ccc2c(S(=O)(=O)N3CCCCC3)cccc12,.,.,-3.5*,.,.
NC(=O)c1ccccc1NS(=O)(=O)Cc1ccc(Cl)cc1,-57,0.3,0.59,66*,1.6
O=C1c2ccccc2C(=O)N1Cc1cc(-c2ccc(Cl)cc2)no1,.,.,0.28,.,.
CCOC(=O)C1=C(c2ccccc2)OC(N)=C(C#N)C1c1cccs1 (stereo not drawn),12,0.9,-1.1,6,0.9
Cc1ccccc1OCCn1c(=O)oc2ccccc21,69*,0,-0.27,99*,0.3
COc1ccc(Br)cc1S(=O)(=O)n1ccnc1C,-142,0,0.43,99*,2.4*
Cc1nnc(SCC(=O)NCc2ccc3c(c2)OCO3)[nH]c1=O,68*,1,2,2,0.3
COc1ccc(S(=O)(=O)N2CCN(c3ccccc3OC)CC2)cc1OC,6,0.2,-1.7,80*,0.9
CN(C)C(=O)c1ccccc1Sc1cc(Cl)ccc1Cl,-10,0.2,-1.8,75*,1.1
CCOC(=O)c1[nH]c2ccccc2c1N=CN(CC)CC,5,1,-0.71,1,1
N#CC1(c2ccccc2)CCCN1C(=O)c1ccc(Br)o1 (stereo not drawn),17,0.7,-0.33,29,0.8
CN(C)CCCNC(=O)C1CCNCC1,-1,1,-0.3,5,1
O=C(c1cc(-c2ccco2)nn1-c1cccc(Cl)c1)N1CCCCC1,87*,0.4,-0.29,64*,0.1
COc1ccc(N=C2C(=Nc3ccc(OC)cc3)N(c3ccc(OC)cc3)C(=S)N2C)cc1,53*,0.3,-0.04,68*,0.5
Cc1ccc(N2CCCn3c2nc2c3c(=O)n(CC(=O)OCc3ccccc3)c(=O)n2C)cc1C,55*,0.8,.,22,0.4
CCCCc1ccc(C2C(C#N)=C(N)SC(N)=C2C#N)s1,99*,0.3,.,68*,0
O=C(Cc1cccc2ccccc12)N1CCCc2ccccc21,-132,0.6,-1.4,43,2.3*
SMILES,CYP2C9 inhib,CYP2C19 activ,Pyk2 oligo antag,CYP2C19 inhib,CYP2C9 act
COc1ccc(C(=O)N/C(=C/c2cccs2)C(=O)NCCCn2ccnc2)cc1OC,46,0.6,0.02,42,0.5
COc1cc(-c2nc3ccccn3c2NCC2CCCO2)ccc1O (stereo not drawn),0,1,-0.33,0,1
CC(=O)N1CCN(c2ccc(NCc3ccc(C)cc3)cc2)CC1,54*,0.6,0.26,44,0.5
Cc1oc(-c2ccccc2Cl)nc1Cn1cccc1C1=NC(c2ccccc2)CO1 (stereo not drawn),75*,0.6,-0.04,43,0.3
O=[N+]([O-])c1ccccc1N/N=C/c1c[nH]c2ccccc12,-12,1.1,-1.9,-13,1.1
O=C(O)CCNS(=O)(=O)c1ccc2ccccc2c1,-34,1,0.93,-5,1.3
CCOc1ccccc1N(CC(=O)Nc1ccc2c(c1)OCO2)S(C)(=O)=O,32,0.9,-0.22,12,0.7
COC(=O)c1ccc(C2C(C#N)=C(C)NC3=C2C(=O)CC(C)(C)C3)cc1 (stereo not drawn),36,0.8,-0.83,24,0.6
O=C(NCc1cccnc1)c1ccc(Cl)c(Cl)c1,11,0.3,-0.42,75*,0.9
CN(CC(=O)O)S(=O)(=O)c1ccc(F)cc1,.,.,0.63,.,.
CCN=C1SC(C(N)=O)CC(=O)N1CC (stereo not drawn),-3,1.1,1.4,-6,1
